This is an account of results in PMC7862700, “An all-to-all approach to the identification of sequence-specific readers for epigenetic DNA modifications on cytosine”.

Common to all, as to experiment: DAPPL (digital affinity profiling via proximity ligation, sequencing); 10 mM Tris-HCl pH 7.5, 50 mM NaCl, 1 mM DTT, 4% glycerol, room temperature, 30 min; GST-TFs on glutathione beads, 16-mer random dsDNA library, 0.1% formaldehyde crosslink after washing; high values mean tight binding
The target in one assay is T1, FEV (Homo sapiens, UniProt Q99581 1-238).
T1 sequence: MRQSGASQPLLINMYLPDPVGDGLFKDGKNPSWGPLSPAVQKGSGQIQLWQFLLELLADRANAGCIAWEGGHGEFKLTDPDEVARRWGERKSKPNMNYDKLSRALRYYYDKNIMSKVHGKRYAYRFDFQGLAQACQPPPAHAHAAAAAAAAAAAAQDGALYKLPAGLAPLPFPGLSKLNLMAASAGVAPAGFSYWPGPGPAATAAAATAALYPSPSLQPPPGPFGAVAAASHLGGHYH
Particulars: protein: recombinant; tags: N-terminal GST; dsDNA, one strand shown. The procedure, abridged: (§1)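 Binding signal is each hexamer's read frequency for a factor divided by its frequency in the tag-only sample. The factors were GST-fused human transcription factors from yeast, captured on glutathione beads, DNA-barcoded and pooled with that sample. Pools were incubated with 200 nmole of a random double-stranded 16-mer DNA library in Tris/NaCl/DTT/glycerol buffer at room temperature for 30 min, then washed, crosslinked with 0.1% formaldehyde, proximity-ligated with BsaI/T4 ligase (1 h, 37 °C), PCR-amplified and sequenced on an Illumina NextSeq500.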

The next assay deals with ETV5 (Homo sapiens, UniProt P41161 1-510). The conditions noted are these: protein: recombinant; tags: N-terminal GST; dsDNA, one strand shown. The procedure, abridged:
as §1

For a further assay, the target named is HSF1 (Homo sapiens, UniProt Q00613 1-529). Particulars: protein: recombinant; tags: N-terminal GST; chain copies: 3; dsDNA, one strand shown. The procedure, abridged: as §1
Chain of HSF1 (Q00613 whole entry): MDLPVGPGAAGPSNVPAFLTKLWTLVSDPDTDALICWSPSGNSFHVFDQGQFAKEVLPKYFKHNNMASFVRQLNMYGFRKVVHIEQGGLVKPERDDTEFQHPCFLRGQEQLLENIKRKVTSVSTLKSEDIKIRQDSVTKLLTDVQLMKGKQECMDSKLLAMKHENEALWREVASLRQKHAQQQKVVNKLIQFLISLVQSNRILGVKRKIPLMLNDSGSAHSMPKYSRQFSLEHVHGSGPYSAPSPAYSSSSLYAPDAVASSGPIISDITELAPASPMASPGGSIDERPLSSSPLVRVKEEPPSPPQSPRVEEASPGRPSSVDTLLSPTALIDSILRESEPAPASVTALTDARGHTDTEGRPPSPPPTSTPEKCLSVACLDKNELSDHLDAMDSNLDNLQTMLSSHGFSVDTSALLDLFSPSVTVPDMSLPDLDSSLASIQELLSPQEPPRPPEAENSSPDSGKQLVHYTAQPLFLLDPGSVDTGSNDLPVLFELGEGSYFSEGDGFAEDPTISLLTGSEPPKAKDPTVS
The next assay concerns the target T2, SPIC (Homo sapiens, UniProt Q8N5J4 1-248).
T2 sequence: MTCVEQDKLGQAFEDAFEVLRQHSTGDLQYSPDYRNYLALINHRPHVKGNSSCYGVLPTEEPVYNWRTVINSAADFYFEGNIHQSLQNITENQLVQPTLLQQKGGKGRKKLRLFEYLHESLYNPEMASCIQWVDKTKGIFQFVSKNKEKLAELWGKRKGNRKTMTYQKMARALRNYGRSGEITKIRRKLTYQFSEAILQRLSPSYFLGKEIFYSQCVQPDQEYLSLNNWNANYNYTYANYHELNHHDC
Particulars: protein: recombinant; tags: N-terminal GST; dsDNA, one strand shown. In a few lines:
as §1

A further assay has as its target ELF4 (Homo sapiens, UniProt Q99607 1-663). The conditions noted are these: protein: recombinant; tags: N-terminal GST; dsDNA, one strand shown. The procedure, abridged:
as §1

The target of another assay is T3, ELK4 (Homo sapiens, UniProt P28324-2 1-405).
T3 sequence: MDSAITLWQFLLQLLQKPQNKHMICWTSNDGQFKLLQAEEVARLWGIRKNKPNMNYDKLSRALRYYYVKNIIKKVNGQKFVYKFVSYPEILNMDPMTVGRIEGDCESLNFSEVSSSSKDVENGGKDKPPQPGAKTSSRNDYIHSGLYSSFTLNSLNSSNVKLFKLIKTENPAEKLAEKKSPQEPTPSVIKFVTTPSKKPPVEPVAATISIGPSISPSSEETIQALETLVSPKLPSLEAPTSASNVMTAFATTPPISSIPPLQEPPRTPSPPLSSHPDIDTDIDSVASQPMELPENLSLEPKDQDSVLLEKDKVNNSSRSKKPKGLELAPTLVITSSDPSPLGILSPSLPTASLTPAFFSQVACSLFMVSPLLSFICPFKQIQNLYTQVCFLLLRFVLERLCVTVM
Particulars: protein: recombinant; tags: N-terminal GST; dsDNA, one strand shown. The procedure, abridged:
as §1

The next assay has as its target T4, ETV2 (Homo sapiens, UniProt O00321 1-342).
T4 sequence: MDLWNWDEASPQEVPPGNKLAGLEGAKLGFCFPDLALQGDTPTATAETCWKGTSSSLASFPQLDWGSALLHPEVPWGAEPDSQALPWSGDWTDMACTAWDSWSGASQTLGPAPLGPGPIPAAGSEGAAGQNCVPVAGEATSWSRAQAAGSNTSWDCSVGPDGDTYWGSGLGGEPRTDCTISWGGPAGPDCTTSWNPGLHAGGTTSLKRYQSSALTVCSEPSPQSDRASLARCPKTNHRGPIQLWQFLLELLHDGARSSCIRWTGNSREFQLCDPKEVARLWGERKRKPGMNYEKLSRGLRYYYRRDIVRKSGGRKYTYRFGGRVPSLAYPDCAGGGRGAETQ
The conditions noted are these: protein: recombinant; tags: N-terminal GST; dsDNA, one strand shown. In a few lines: as §1

In the next assay the target is CRX (Homo sapiens, UniProt O43186 1-299). The conditions noted are these: protein: recombinant; tags: N-terminal GST; dsDNA, one strand shown. In a few lines: as §1
Chain of CRX (O43186 whole entry): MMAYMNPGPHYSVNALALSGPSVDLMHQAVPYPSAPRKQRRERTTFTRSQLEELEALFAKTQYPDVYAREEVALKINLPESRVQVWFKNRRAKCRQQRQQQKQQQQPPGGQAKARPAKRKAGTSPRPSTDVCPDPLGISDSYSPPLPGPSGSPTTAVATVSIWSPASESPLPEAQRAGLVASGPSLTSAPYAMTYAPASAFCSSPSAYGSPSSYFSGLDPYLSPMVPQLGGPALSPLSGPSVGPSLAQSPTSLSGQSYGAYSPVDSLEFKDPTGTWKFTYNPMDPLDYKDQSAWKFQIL
The target of a further assay is ETV1 (Homo sapiens, UniProt P50549 1-477). Particulars: protein: recombinant; tags: N-terminal GST; dsDNA, one strand shown. In a few lines: as §1
Chain of ETV1 (P50549 whole entry): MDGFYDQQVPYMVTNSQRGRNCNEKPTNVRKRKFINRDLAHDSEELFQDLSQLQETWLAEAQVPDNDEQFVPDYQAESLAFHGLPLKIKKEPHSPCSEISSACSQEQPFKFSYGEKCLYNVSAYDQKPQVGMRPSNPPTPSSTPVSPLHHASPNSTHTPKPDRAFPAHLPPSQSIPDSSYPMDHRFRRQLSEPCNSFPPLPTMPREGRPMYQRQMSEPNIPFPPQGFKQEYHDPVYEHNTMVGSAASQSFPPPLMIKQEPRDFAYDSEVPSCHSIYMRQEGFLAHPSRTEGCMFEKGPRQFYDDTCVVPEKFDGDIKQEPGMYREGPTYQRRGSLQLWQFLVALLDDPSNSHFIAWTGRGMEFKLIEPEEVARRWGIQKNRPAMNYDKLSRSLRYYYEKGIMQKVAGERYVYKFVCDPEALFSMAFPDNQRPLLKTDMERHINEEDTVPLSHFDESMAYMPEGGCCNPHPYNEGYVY

Chain of ELF4 (Q99607 whole entry): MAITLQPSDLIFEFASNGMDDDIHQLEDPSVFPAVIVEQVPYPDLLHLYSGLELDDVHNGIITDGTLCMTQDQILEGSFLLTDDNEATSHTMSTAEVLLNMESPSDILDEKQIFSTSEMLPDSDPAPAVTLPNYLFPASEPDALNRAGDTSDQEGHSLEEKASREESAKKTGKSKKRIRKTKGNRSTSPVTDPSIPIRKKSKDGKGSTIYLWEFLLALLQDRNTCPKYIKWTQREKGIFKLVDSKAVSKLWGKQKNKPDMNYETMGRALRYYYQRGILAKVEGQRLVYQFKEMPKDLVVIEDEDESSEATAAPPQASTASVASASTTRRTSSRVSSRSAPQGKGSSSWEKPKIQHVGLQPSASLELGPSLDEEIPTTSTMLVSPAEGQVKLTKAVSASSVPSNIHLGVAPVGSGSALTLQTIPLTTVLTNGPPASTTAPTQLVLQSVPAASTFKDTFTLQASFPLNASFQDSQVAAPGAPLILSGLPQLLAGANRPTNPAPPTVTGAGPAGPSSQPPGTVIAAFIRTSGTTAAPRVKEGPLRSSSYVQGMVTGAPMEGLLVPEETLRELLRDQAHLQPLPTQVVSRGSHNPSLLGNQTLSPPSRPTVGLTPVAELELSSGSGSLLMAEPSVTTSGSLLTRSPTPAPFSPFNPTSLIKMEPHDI
Chain of ETV5 (P41161 whole entry): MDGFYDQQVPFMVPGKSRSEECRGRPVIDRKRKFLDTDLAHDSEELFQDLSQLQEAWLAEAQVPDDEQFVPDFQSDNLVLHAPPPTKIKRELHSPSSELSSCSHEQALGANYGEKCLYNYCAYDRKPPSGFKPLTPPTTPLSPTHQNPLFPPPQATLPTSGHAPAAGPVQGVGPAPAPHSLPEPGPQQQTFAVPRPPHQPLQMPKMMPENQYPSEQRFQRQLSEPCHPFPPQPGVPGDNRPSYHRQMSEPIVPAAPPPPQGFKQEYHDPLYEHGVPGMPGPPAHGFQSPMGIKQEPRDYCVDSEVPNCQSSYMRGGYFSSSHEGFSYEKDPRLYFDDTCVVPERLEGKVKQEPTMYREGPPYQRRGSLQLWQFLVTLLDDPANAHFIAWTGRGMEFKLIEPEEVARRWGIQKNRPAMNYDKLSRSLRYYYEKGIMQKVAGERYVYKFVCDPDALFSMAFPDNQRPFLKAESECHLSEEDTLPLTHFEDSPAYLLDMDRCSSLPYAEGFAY

As to TCTGTA, the binding signal was 1.24 fold enrichment (6-mer frequency, TF over GST control) with FEV; 1.19 fold enrichment (6-mer frequency, TF over GST control) in the assay with ETV5; 1.31 fold enrichment (6-mer frequency, TF over GST control) with HSF1; 1.39 fold enrichment (6-mer frequency, TF over GST control) with SPIC; 1.18 fold enrichment (6-mer frequency, TF over GST control) with ELF4; 1.3 fold enrichment (6-mer frequency, TF over GST control) with ELK4. Also, the binding signal in the assay with ETV2 is 1.28 fold enrichment (6-mer frequency, TF over GST control); with CRX, 1.34 fold enrichment (6-mer frequency, TF over GST control); with ETV1, 1.28 fold enrichment (6-mer frequency, TF over GST control).
Take TAAGCC: the binding signal in the assay with FEV is 1.15 fold enrichment (6-mer frequency, TF over GST control); with ETV5, 1.12 fold enrichment (6-mer frequency, TF over GST control); with HSF1 it was 2.07 fold enrichment (6-mer frequency, TF over GST control); with SPIC, 1.15 fold enrichment (6-mer frequency, TF over GST control); with ELF4, 1.19 fold enrichment (6-mer frequency, TF over GST control); in the assay with ELK4, 1.15 fold enrichment (6-mer frequency, TF over GST control). Also, the binding signal in the assay with ETV2 was 1.09 fold enrichment (6-mer frequency, TF over GST control); in the assay with CRX, 3.55 fold enrichment (6-mer frequency, TF over GST control); with ETV1, 1.14 fold enrichment (6-mer frequency, TF over GST control).
As for CCACGA, the binding signal was 1.11 fold enrichment (6-mer frequency, TF over GST control) with FEV; 1.02 fold enrichment (6-mer frequency, TF over GST control) in the assay with ETV5; 1.12 fold enrichment (6-mer frequency, TF over GST control) with HSF1; 1.17 fold enrichment (6-mer frequency, TF over GST control) with SPIC; 1.1 fold enrichment (6-mer frequency, TF over GST control) with ELF4; 1.18 fold enrichment (6-mer frequency, TF over GST control) with ELK4. Moreover, the binding signal with ETV2 was 1.09 fold enrichment (6-mer frequency, TF over GST control); in the assay with CRX, 1 fold enrichment (6-mer frequency, TF over GST control); in the assay with ETV1, 1.02 fold enrichment (6-mer frequency, TF over GST control).
Turning to CGAAAT, the binding signal with FEV is 1 fold enrichment (6-mer frequency, TF over GST control); in the assay with ETV5, 1 fold enrichment (6-mer frequency, TF over GST control); with HSF1, 1.4 fold enrichment (6-mer frequency, TF over GST control); in the assay with SPIC it was 1.01 fold enrichment (6-mer frequency, TF over GST control); with ELF4, 1.01 fold enrichment (6-mer frequency, TF over GST control); in the assay with ELK4, 1.18 fold enrichment (6-mer frequency, TF over GST control). Moreover, the binding signal with ETV2 is 1.06 fold enrichment (6-mer frequency, TF over GST control); with CRX, 1.07 fold enrichment (6-mer frequency, TF over GST control); in the assay with ETV1 it was 1.02 fold enrichment (6-mer frequency, TF over GST control).
AGCCTA: the binding signal is 1.01 fold enrichment (6-mer frequency, TF over GST control) with FEV; 1.09 fold enrichment (6-mer frequency, TF over GST control) with ETV5; 1.21 fold enrichment (6-mer frequency, TF over GST control) with HSF1; 1.13 fold enrichment (6-mer frequency, TF over GST control) with SPIC; 1.09 fold enrichment (6-mer frequency, TF over GST control) with ELF4; 1.17 fold enrichment (6-mer frequency, TF over GST control) in the assay with ELK4. For the same sequence, the binding signal with ETV2 is 1.12 fold enrichment (6-mer frequency, TF over GST control); with CRX it was 1.52 fold enrichment (6-mer frequency, TF over GST control); with ETV1, 1.12 fold enrichment (6-mer frequency, TF over GST control).
Consider CTCAGA, for which the binding signal in the assay with FEV was 1.03 fold enrichment (6-mer frequency, TF over GST control); in the assay with ETV5, 1.14 fold enrichment (6-mer frequency, TF over GST control); with HSF1, 1.17 fold enrichment (6-mer frequency, TF over GST control); in the assay with SPIC, 1.16 fold enrichment (6-mer frequency, TF over GST control); with ELF4 it was 1.14 fold enrichment (6-mer frequency, TF over GST control); with ELK4, 1.01 fold enrichment (6-mer frequency, TF over GST control). For the same sequence, the binding signal with ETV2 was 1.18 fold enrichment (6-mer frequency, TF over GST control); with CRX, 1.27 fold enrichment (6-mer frequency, TF over GST control); with ETV1 it was 1.1 fold enrichment (6-mer frequency, TF over GST control).
In the case of TGTAGC, the binding signal with FEV is 1.17 fold enrichment (6-mer frequency, TF over GST control); with ETV5 it was 1.24 fold enrichment (6-mer frequency, TF over GST control); with HSF1, 1.02 fold enrichment (6-mer frequency, TF over GST control); with SPIC, 1.11 fold enrichment (6-mer frequency, TF over GST control); in the assay with ELF4, 1.26 fold enrichment (6-mer frequency, TF over GST control); in the assay with ELK4, 1.31 fold enrichment (6-mer frequency, TF over GST control). Besides, the binding signal with ETV2 was 1.24 fold enrichment (6-mer frequency, TF over GST control); with ETV1, 1.22 fold enrichment (6-mer frequency, TF over GST control).
